High-throughput results from PubChem BioAssay.
KB-3-1 tox: KB-3-1 parental cell cytotoxicity | AID 1347075 | 400,000 compounds, 1.4% hits | KB-3-1 viability, CellTiter-Glo ATP luminescence, 72 h | Potency, µM (top dose mostly 46.1 µM), hits mostly cytotoxic; note: % is set by controls: 0 for no effect and ±100 for the full control effect; nearly all actives have a fitted effect of over 60% in size
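Viability of parental KB-3-1 cells, measured by CellTiter-Glo luminescence, followed a 72 h incubation at 37 °C with pinned compounds in phenol-red-free DMEM containing 10% FBS.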
HT1080 IDH1KD tx: HT-1080 IDH1 knockdown cell toxicity (counter line) | HT-1080 IDH1 knockdown viability, ATP luminescence, 48 h | Potency, µM (top dose mostly 46.1 µM), for the others: at the highest dose activity, negative = toxicity, actives largely listed as cytotoxic | 360,000 compounds, 2% hits | AID 686971;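 note: 0% = DMSO wells and -100% = cell-free medium wells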
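Assay cells: HT-1080 with IDH1 knockdown, 750 per well, RPMI/5% FBS. Exposure: 48 h at 37 °C following 2 h pre-incubation. Read: CellTiter-Glo luminescence; fitted concentration-response, curve class assigned.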
KB-V1 MDR tox: KB-V1 MDR subline cytotoxicity | AID 1347076 | Potency, µM (series often up to 46.1 µM), actives largely listed as cytotoxic | KB-V1 MDR cells viability, CellTiter-Glo, 72 h | 400,000 compounds, 3.4% hits; note: % is set by controls: 0 for no effect and ±100 for the full control effect; nearly all actives have a fitted effect of over 60% in size
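Cytotoxicity toward P-gp-expressing KB-V1 cells was determined as loss of CellTiter-Glo luminescence after 72 h at 37 degrees C. Compounds were tested in quantitative HTS format across a concentration range, with curves fitted to normalized data.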
SW480 rerep: inducers of DNA re-replication in SW480 colon cancer cells | SW480 DNA re-replication, Hoechst DNA content imaging, 48 h | Potency, µM (doses to about 46.1 µM), for inactives: at the highest dose re-replication activation, hits mostly activators | 340,000 compounds, 1.8% hits | AID 624297; note: % of control where 0% means no effect; nearly all actives have a fitted effect of over 55% in size
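Treated cells incubate 48 hr (37 C, 5% CO2), are stained 40 min with Hoechst, and nuclear fluorescence is enumerated; a rise in nuclei with high DNA signal marks re-replication.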
HT1080-NT tox: kills 2HG-producing HT-1080-NT fibrosarcoma cells; HT-1080-NT fibrosarcoma viability, CellTiter-Glo ATP luminescence, 48 h; Potency, µM (highest dose often 46.1 µM), without a hit: at the highest dose activity, negative = less viability, most hits filed as cytotoxic; 360,000 compounds, 1.6% hits; AID 686970;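 note: NT is the 2HG producing partner of a matched IDH1 knockdown line; 0% = DMSO-treated cells and -100% = media-only wells without cells; nearly all actives have a fitted effect of over 55% in size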
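HT-1080-NT fibrosarcoma cells (2HG-overproducing), 750 cells/well in RPMI with 5% FBS, dosed after 2 h and incubated 48 h at 37C. CellTiter-Glo luminescence normalized to DMSO and no-cell wells; concentration-response curves fitted and classed.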
MCF10A rerep: DNA re-replication induction in MCF 10a cells; MCF 10A DNA re-replication, Hoechst nuclear intensity, 48 h; Potency, µM (highest dose often 46.1 µM), for the others: at the highest dose activity, positive = re-replication, hits mostly activators; 350,000 compounds, 2.9% hits; note: % of control where 0% means no effect; nearly all actives have a fitted effect of over 50% in size
Numbers without * were called inactive; i = inactive; ? = inconclusive; . = not tested or not shown; [ ] = dose if it differs, or a comment. The list is not random: actives were taken first. Their share in the collection is about 7.9%. Calls come from the whole dose curve; as a rule, active = well fitted curve in the direction sought with a large enough effect; inconclusive = small, poorly fitted or top-dose-only effect, or another doubt; inactive = no such curve, though single readings can be large; an effect the other way counts as inactive or inconclusive. Potency is the fitted concentration of half-maximal effect.

SMILES	KB-3-1 tox	HT1080 IDH1KD tx	KB-V1 MDR tox	SW480 rerep	HT1080-NT tox	MCF10A rerep
CCOc1ccccc1NC(=O)c1c(NC(=O)COc2ccccc2)sc2c1CCCCC2	4.6µM*	.	?	.	.	.
CCOC(=O)c1ccc(NC(=O)COc2ccccc2CNCCc2ccccc2)cc1	i	?	i	-12%	?	2.3µM*
CCc1cc(/C(Cc2ccccn2)=N\O)c(O)cc1O	i	13µM*	i	?	?	0%
Cc1ccc(-c2csc(N3CCN(CCCn4c(C(F)(F)F)nc5ccccc54)CC3)n2)cc1	?	-8%	i	28%	?	18%
COc1ccc(NC(=S)NNC(=S)Nc2cccc(C(F)(F)F)c2)cc1	i	?	i	-35%	-25%	15µM*
COc1ccc(C)cc1NC(=O)c1ccc(CN2CCN(c3ccccc3)CC2)cc1	?	7%	18µM*	25%	1%	?
OCCN1CCN(CCC=C2c3ccccc3Sc3ccc(Cl)cc32)CC1	.	.	.	0%[20.6 µM]	.	-2%[20.6 µM]
COC(=O)c1ccc(COC(=O)c2ccc(CS(=O)(=O)c3ccc(C)cc3)cc2)cc1	i	?	i	-11%	-1%	8%
COc1cc(NC(=O)c2cc(-c3cccc(O)c3)on2)cc(OC)c1OC	12µM*	?	i	-3%	?	13%
O=C(COC(=O)c1ccc(F)c(S(=O)(=O)N2CCOCC2)c1)Nc1ccc(Cl)cn1	i	2%	i	.	-6%	.
O=C(Cc1cccs1)Nc1cccc(-c2nc3cc4ccccc4cc3[nH]2)c1	?	?	?	1%	23µM*	?
CCOc1ccc(NC(=O)c2c(NC(=O)c3cccs3)sc3c2CCC(C(C)(C)C)C3)cc1 (stereo not given)	i	.	i	.	.	.
C#CCN(C[C@@H]1[C@@H](OC(=O)NC2CC2)[C@@H](OC(=O)NC2CC2)Cn2c(=O)n(CCCCCC)c(=O)n21)S(=O)(=O)c1ccc(C)cc1	i	-14%	i	.	-19%	.
CS(=O)(=O)N(CC(=O)Nc1ccc(Br)cc1)C1CCCCC1	23µM*	?	?	20%	?	11%
O=C(NNC(=O)c1cc(-c2ccc(Cl)cc2Cl)nc2ccccc12)Nc1ccccc1	?	?	23µM*	?	?	?
CC(C)CCNC(=O)CN1C(=O)c2cccnc2Sc2ccccc21	i	.	i	.	.	.
O=c1cc(-c2ccccc2)oc2ccc(O)cc12	i	12%	5.8µM*	-11%	7%	-2%
Brc1ccc2ncnc(NCc3ccccc3)c2c1	12µM*	0%[9.24 µM]	?	-1%	?	?
Cc1ccc(C(O)(C(=O)NNS(=O)(=O)c2ccc(C)cc2)c2ccc(C)cc2)cc1	i	1%	?	19%	-3%	30%
CCc1ccc(NC(=O)c2ccc(F)c(S(=O)(=O)N(CC)c3ccccc3)c2)cc1	i	?	i	0%	-24%	10%
Cc1nc2cc(OCc3cc(C(=O)NC(C)c4cnn(C)c4)no3)ccc2s1 (stereo not given)	i	-8%	10µM*	-12%	0%	-9%
C(=N\NC1=Nc2cccc3cccc1c23)/c1ccccc1	i	-5%	i	3%	-2%	?
CSc1ccccc1NC(=O)Nc1cccc(Cl)c1	?	2%	16µM*	15%	7%	?
CCOC(=O)C1=C(N)Oc2cc(O)ccc2C1c1cccc(Cl)c1 (stereo not given)	?	7.3µM*	?	?	9.2µM*	5.8µM*
COc1cc(/C=N/Nc2ccccn2)cc(OC)c1O	i	-21%	i	19%	-11%	-17%
SMILES	KB-3-1 tox	HT1080 IDH1KD tx	KB-V1 MDR tox	SW480 rerep	HT1080-NT tox	MCF10A rerep
CN(C)c1ccccc1-c1cc(NC=O)c2ncc(-c3cccc(C(F)(F)F)c3)n2c1	?	29µM*	?	.	?	.
CCn1nnc2cc(C(=O)Nc3ccc(Cl)cc3C)ccc21	i	.	i	.	.	.
Cc1ccc(CCNC(=O)c2c3c(nc4ccccc24)C(=O)N(C2CCCCC2)C3)cc1	i	.	i	.	.	.
COc1ccc(N(CC(=O)Nc2cc(C)on2)S(=O)(=O)c2ccc(Cl)cc2)cc1	i	-29%	i	1%	-7%	1%
O=C(c1cccn(Cc2ccc(Cl)c(Cl)c2)c1=O)N1CCOCC1	?	0%	?	-3%	-2%	3%
CCOc1ccc(-n2nc3cc(C)c(N)cc3n2)cc1	i	-4%	i	16µM*	-3%	18µM*
CC(C)(C)c1cc(OC(=O)c2ccncc2)ccc1O	i	0%	i	-2%	1%	15%
Cc1nn(C)c(C)c1NS(=O)(=O)c1ccc(N2CCCC2=O)cc1	?	?	?	63%	-29%	?
CCC(=O)Nc1c(C#N)c2nc3ccccc3nc2n1C1CCCCC1	i	4%	i	?	0%	?
COc1ccccc1[C@@H]1C(c2cccc(C)c2)=NN(c2ccc(Br)cc2)[C@H]1C(=O)N1CCOC1=O	i	2%	i	21µM*	-2%	?
COc1ccc(C=NNc2ccc([N+](=O)[O-])cc2S(=O)(=O)Nc2ccccc2C(=O)O)cc1OC	i	5%	i	-3%	3%	18µM*
Cc1cc(CN2CCCC(CNC(=O)c3ccc(F)cc3)C2)cc(C)c1O (stereo not given)	i	-5%	i	?	4%	23µM*
Cc1cc(OCc2cccc(Cl)c2)c(C)cc1CN1CCOCC1	i	-21%	i	0%	-6%	18%
CSc1ccc(-c2cccc3nncn23)cc1	i	11%	i	.	22%	.
O=C(Nc1cc(-c2nc3ccccc3o2)ccc1Cl)c1cccc2c(Cl)cccc12	i	.	?	.	.	.
NC(=O)c1nnn(Cc2cc(Cl)c(C(=O)c3ccc(Cl)cc3)c(Cl)c2)c1N	?	4.1µM*	8.2µM*	.	9.2µM*	.
CSCC[C@H](NC(=O)c1cccc([N+](=O)[O-])c1C)c1nc2ccccc2[nH]1	i	1%	16µM*	13%	-9%	3%
